# Compound activity: PubChem, several laboratories
# This is a sample that favours compounds with a hit; in the whole collection about 5% have one here.
# SENP8 block-1: blocks human SENP8 cleavage of Nedd8 substrate; AID 602440; recombinant SENP8, Nedd8 substrate fluorescence; inhibition, % at 20 µM; Q96LD8; 360,000 compounds, 0.64% hits; in the data active = inhibition mostly above about 40%, no sharp cut-off; inactive = mostly below about 27%
# Target sequence (Q96LD8 whole entry, looked up): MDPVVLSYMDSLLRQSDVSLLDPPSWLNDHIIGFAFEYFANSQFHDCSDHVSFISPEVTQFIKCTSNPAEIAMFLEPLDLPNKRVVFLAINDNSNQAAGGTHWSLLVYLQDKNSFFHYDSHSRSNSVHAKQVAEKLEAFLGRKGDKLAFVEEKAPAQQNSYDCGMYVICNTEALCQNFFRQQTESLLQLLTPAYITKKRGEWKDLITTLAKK
# SENP7 inh: inhibitors of human SENP7 protease. Q9BQF6. recombinant SENP7, Z-RLRGG-aminoluciferin luminescence, 40 min. inhibition, % at 5 µM. 330,000 compounds, 1.5% hits. AID 434973;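 active = inhibition above about 50% at the single test dose, limit read from the data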;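 note: plate controls were DMSO with enzyme for no effect and no enzyme buffer wells for full effect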
# Target sequence (Q9BQF6 706-1050 limits assumed): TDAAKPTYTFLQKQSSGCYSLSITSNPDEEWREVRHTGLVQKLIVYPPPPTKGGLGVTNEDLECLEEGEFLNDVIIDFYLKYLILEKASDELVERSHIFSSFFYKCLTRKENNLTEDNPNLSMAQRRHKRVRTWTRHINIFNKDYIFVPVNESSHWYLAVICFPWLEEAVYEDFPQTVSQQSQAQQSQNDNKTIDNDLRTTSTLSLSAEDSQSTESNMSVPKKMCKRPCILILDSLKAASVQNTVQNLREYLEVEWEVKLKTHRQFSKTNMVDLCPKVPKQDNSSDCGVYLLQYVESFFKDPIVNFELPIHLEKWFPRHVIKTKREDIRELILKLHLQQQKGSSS
# SENP8 block-2: blocks the human protease SENP8 | Q96LD8 | purified SENP8, Z-RLRGG-aminoluciferin cleavage, luminescence | inhibition, % at 10 µM | 330,000 compounds, 1.2% hits | AID 2540; in the data active = inhibition above about 50%
# EBI2 block: blocks human EBI2 receptor beta-arrestin signaling; P32249; EBI2 beta-arrestin recruitment, luminescence, 7a,25-OHC stimulated; inhibition, % at 5 µM; 360,000 compounds, 0.81% hits; in the data active = inhibition above about 38%;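 note: enzyme fragment complementation signal reports receptor beta-arrestin coupling in cells; 0% = agonist plus DMSO wells and 100% = wells without agonist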
# AHR activator: activators of human aryl hydrocarbon receptor. activation, % at 5 µM. P35869. 320,000 compounds, 2.5% hits. AHR-responsive luciferase reporter cells, luminescence; in the data active = activation above about 47%;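 note: 0% = vehicle wells and 100% = reference agonist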
# SENP6 inh: inhibitors of human SENP6 protease. Recombinant SENP6 catalytic domain, aminoluciferin luminescence. AID 2599. 330,000 compounds, 1.8% hits. Q9GZR1. inhibition, % at 10 µM;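 active = inhibition above about 50% at the single tested dose, limit read from the data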;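 note: plate controls were DMSO wells with enzyme for no effect and DMSO wells lacking enzyme for full effect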
# SENP8 inh conf: confirmation of human SENP8 protease inhibitors | 1,400 compounds, 15% hits | inhibition, % at 25 µM | shares compounds with SENP8 block-1 | purified SENP8, Nedd8-AMC/pro-Nedd8 cleavage fluorescence, 30 min; in the data active = inhibition mostly above about 39%, no sharp cut-off; inactive = mostly below about 34%
# * = called active by the depositor; . = no result shown.
SMILES,SENP8 block-1,SENP7 inh,SENP8 block-2,EBI2 block,AHR activator,SENP6 inh,SENP8 inh conf
Cn1cc(-c2coc3c(C(=O)NCc4ccco4)cccc23)cn1,-9,.,.,1,.,.,.
Cc1ccc(C(=O)Nc2ccc(C(=O)N/N=C/c3c[nH]c4ccccc34)cc2)cc1,-294,-3,4,9,21,11,.
CCOc1ccccc1C(=O)N(CCC(=O)OC)c1ccccn1,43*,-5,-4,2,1,-9,16
CCCn1c(=C(C#N)C#N)s/c(=C2\C=Cc3ccccc3N2CC)c1=O,52*,.,.,-15,.,.,10
Cc1ccc(NNC(=O)c2c(C)noc2C)cc1Cl,54*,-5,-4,19,2,-3,17
O=C(O)C=C(Br)Br,46*,4,-6,2,-1,-4,21
CCCn1c(=O)c(C(=O)OCC)c(O)c2cc(Br)ccc21,6,2,3,-11,7,5,.
C=CCn1c(C)cc(C(=O)CSc2nnc(NC(C)C)s2)c1C,44*,4,2,6,5,11,7
COc1cc(C)c(S(=O)(=O)NCc2cccs2)cc1C,41*,14,-10,1,-2,-13,11
Cc1nc(CS(=O)(=O)c2ccccn2)sc1C(=O)NNC(=O)c1c(F)cccc1Cl,42*,7,0,-1,-1,1,14
CCN(c1ccccc1)S(=O)(=O)c1ccc(Oc2ccccc2C(C)=O)nc1,-16,-10,-7,-2,4,-22,.
O=C(NC(=S)N1CCN(C/C=C/c2ccccc2)CC1)c1c(F)cccc1F,43*,8,-1,8,1,11,8
Cc1ccc(-n2nc(C)c3cc(C(=O)O)sc32)cc1,20,-3,-7,0,2,-25,.
O=C(/C=C/NNC(=O)c1ccc(Cl)cc1)c1ccccc1,39*,-8,-9,1,8,-1,32
C=CCc1ccc(OC)c(OC)c1,52*,-5,1,-2,0,-6,15
O=[N+]([O-])c1cccc(-c2ccc(/C=N/NC(=S)Nc3cccc(F)c3)o2)c1,52*,-2,6,10,49*,-18,11
Cc1ccc(C(=O)NC(=S)Nc2cccnc2Cl)cc1,-3,-11,-10,-7,-2,5,.
COC(=O)CCCC1=CC2=CC(=O)C(C)(OC(=O)c3cccs3)C(=O)C2=CN1C1CC1 (stereo unspecified),41*,8,14,-14,2,22,63*
CN(C)S(=O)(=O)c1ccc(N2CCCC2)c(C(=O)NNC(=O)COc2cccc(F)c2)c1,-277,-3,-5,2,0,-12,.
O=C1CN(C(=O)NCC(=O)N[C@@H](Cc2ccccc2)C(=O)O)c2ccccc2N1,46*,-3,2,-3,3,-14,20
CSCCC1NC(=O)N(C(C)C(=O)Nc2cc(Cl)cc(Cl)c2)C1=O (stereo unspecified),5,10,2,3,9,8,.
Cc1nn(Cc2ccc(Cl)c(Cl)c2)c(C)c1NC(=O)c1cn(-c2ccccc2)nc1-c1ccccc1,40*,-5,-5,7,5,-3,7
Cc1ccc(C(=O)N2C(=S)C(c3ccc(F)cc3)=NC23CCN(C)CC3)cc1,66*,0,-18,-9,2,-6,58*
COc1ccc(S(=O)(=O)n2ccc(-c3cnc(-c4ccccc4)s3)n2)cc1,-381,-1,-2,20,-15,10,.
CCC(CC)C(=O)N(C)c1c(C)nc2c(OCC=C(C)C)cccn12,40*,.,.,1,.,.,26
SMILES,SENP8 block-1,SENP7 inh,SENP8 block-2,EBI2 block,AHR activator,SENP6 inh,SENP8 inh conf
COc1cc2c(cc1NC(=O)CSc1nnc(Cc3cccs3)n1Cc1ccco1)oc1ccccc12,9,5,5,41,28,-13,.
CCCCCCN1C=CC=C/C1=C/C=C(C#N)C#N,50*,-3,-4,1,8,-2,27
Cc1cc(N2C(=O)C3C4CC(c5ccccc5)C(C4)C3C2=O)no1 (stereo unspecified),17,-1,-13,-6,-1,4,.
COc1ccc(/C=C/C(=O)N2CCN(C)CC2)cc1OC,-175,-11,-9,-4,4,-14,.
O=C(NCC1COc2ccccc2O1)C1C2C=CC3(CN(Cc4ccccc4Cl)C(=O)C13)O2 (stereo unspecified),4,-9,-2,-4,-1,8,.
CCCCc1ccc(NC(=S)NCc2cccnc2)cc1,15,1,-5,-5,2,-13,.
CC(=O)Oc1ccc2c(c1)CCC1C2CCC2(C)C(OC(C)=O)CCC12 (stereo unspecified),47*,.,.,15,.,.,6
COc1cc(/C=N/NC(=O)c2ccc3c(c2)OCO3)ccc1O,-102,-7,-6,1,.,-10,.
Cc1cc(C)n2nc(N)c(N=Nc3cccc(Cl)c3)c2n1,32,7,-10,12,24,-30,.
COc1ccc(-c2nc(-c3ccncc3)no2)cc1OC,2,17,13,-1,3,27,.
Oc1ccc(Br)cc1-c1cc(-c2ccccc2Cl)[nH]n1,42*,-11,-26,26,47,-26,17
Cc1ccc(/C=N/n2nnnc2N)o1,42*,-4,6,-6,1,8,1
Cc1ccc(CCNc2ccc3ccccc3c2)cn1,-414,20,11,27,1,24,.
COC(=O)C[C@H]1C=C[C@@H](NC(=O)NC2CCCCC2)[C@@H](CO)O1,14,.,.,-9,.,.,.
CCCCCCCCC(c1nc2cc(C)c(C)cc2[nH]1)n1c(=O)c(-c2ccccc2Br)nc2ccccc21 (stereo unspecified),-337,.,.,-2,.,.,.
O=C(CN1C(=O)c2cccnc2Oc2ccc(Cl)cc21)N1CCCC1,24,0,-2,-3,0,-28,.
O=S(=O)(c1ccc(Cl)cc1)N1CCN(C(=S)Nc2ccc(F)c(Cl)c2)CC1,9,2,4,20,1,6,.
Cc1nn(-c2ccccc2)c(N2CCCC2)c1/C=N/Nc1ccc(S(=O)(=O)Nc2ccccc2)cc1[N+](=O)[O-],64*,3,2,24,0,4,13
CNC(=O)Nc1ccccc1C(=O)NCc1ccccc1,-28,2,-2,2,5,0,.
Cn1c(=O)c2c(nc(Br)n2C)n(C)c1=O,41*,-2,-5,-8,7,-5,0
